Test results reported in PubChem BioAssay AID652016 (National Center for Advancing Translational Sciences (NCATS), 2013).
Records with an inconclusive call do not appear. Activity calls are given as the source filed them. Calls follow the shape of the dose curve; as a rule, active = well fitted inhibition curve with a large enough effect; inconclusive = small, poorly fitted or top-dose-only effect; inactive = flat fitted curve, though single readings scatter.

Target: Luciferin 4-monooxygenase (Photinus pyralis) (UniProt P08659)
Sequence (P08659 whole entry, looked up): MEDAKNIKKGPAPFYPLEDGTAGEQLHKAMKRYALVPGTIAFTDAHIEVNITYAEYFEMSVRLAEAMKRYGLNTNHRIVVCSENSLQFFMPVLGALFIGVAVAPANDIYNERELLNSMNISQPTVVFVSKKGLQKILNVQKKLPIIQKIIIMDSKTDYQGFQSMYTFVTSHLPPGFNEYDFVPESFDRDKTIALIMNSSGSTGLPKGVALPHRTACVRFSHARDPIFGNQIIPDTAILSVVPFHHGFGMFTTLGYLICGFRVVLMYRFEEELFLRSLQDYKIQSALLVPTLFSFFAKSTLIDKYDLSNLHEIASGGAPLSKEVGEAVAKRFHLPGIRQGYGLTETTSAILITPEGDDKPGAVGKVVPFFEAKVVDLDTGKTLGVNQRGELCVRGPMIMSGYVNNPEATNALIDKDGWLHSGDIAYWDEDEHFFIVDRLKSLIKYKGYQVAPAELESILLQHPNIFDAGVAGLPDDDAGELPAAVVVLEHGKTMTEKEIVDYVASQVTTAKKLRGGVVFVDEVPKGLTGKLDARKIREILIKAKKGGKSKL
Test: qHTS Assay for Inhibitors of Firefly Luciferase from the GSK Published Protein Kinase Inhibitor Set
Conditions: purified firefly luciferase, luminescence inhibition; series mostly up to 57.5 µM; activity change, negative = inhibition: at the top concentration
Outline: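 Enzyme-level luminescence assay: compounds titrated (about 60uM down to 300pM) into substrate buffer (10uM ATP, 10uM D-luciferin, pH 7.5 Tris acetate with Mg, Tween-20, BSA), then 10nM firefly luciferase added; read after ~5 min.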
% is scaled to controls: 0 for no effect and ±100 for the full control effect; potency is read from the fitted curve at half-maximal effect.

Row | SMILES | activity change, negative = inhibition | Potency
1 | COc1cc(Nc2ncc3c(C)nc(-c4cccc(C(F)(F)F)c4)n3n2)cc(OC)c1OC | -1.91% (inactive) | –
2 | O=C1NC(=O)C(c2cccc(Cl)c2)=C1Nc1ccc(Cl)c(C(=O)O)c1 | 9.38% (inactive) | –
3 | CNC(=O)c1sc(-n2cnc3cc(OC)c(OC)cc32)cc1OCc1ccccc1C(F)(F)F | 6.52% (inactive) | –
4 | CC1=C(C(=O)Nc2ccc3[nH]ncc3c2)C(c2ccc(F)cc2)NC(=O)N1 (stereo not drawn) | -2.1% (inactive) | –
5 | Cc1nnc(-c2ccc(C)c(-c3ccc(C(=O)NCc4ccc(Cl)cc4)cc3)c2)o1 | 3.77% (inactive) | –
6 | COC(=O)Nc1nc2ccc(Oc3ccc(NC(=O)Nc4ccccc4)cc3)cc2[nH]1 | – | 14.6 µM (active)
7 | CCS(=O)(=O)c1ccc(OC)c(Nc2ncc(-c3ccccc3Cl)o2)c1 | -5.19% (inactive) | –
8 | CS(=O)(=O)Nc1ccc(-c2cc(-c3ccccc3)cc(C(N)=O)c2N)cc1 | 24.7% (inactive) | –
9 | COc1cccc(C=NNc2ncnc3c2cnn3-c2cccc(OC)c2)c1 | -14.2% (inactive) | –
10 | COc1cc2ncn(-c3cc(OCc4ccccc4S(C)(=O)=O)c(C#N)s3)c2cc1OC | 5.28% (inactive) | –
11 | COC(=O)Nc1nc2ccc(S(=O)(=O)c3ccc(NC(=O)Nc4cc(C(F)(F)F)ccc4F)cc3)cc2[nH]1 | 5.29% (inactive) | –
12 | COc1cc2ncnc(Nc3ccc(C)c(O)c3)c2cc1OC | 1.88% (inactive) | –
13 | Nc1nonc1-c1nc2cnccc2n1C1CCCCC1 | 21.4% (inactive) | –
14 | NC(=O)c1sc(-n2cnc3ccccc32)cc1OCc1ccccc1Br | -3.22% (inactive) | –
15 | COc1ccc2c(-c3ccnc(Nc4cccc(OC(F)(F)F)c4)n3)cnn2n1 | 6.14% (inactive) | –
16 | COc1ccc(-c2cc3c(N)ncnc3o2)cc1 | – | 6.51 µM (active)
17 | CCn1c(-c2nonc2N)nc2ccncc21 | 0.105% (inactive) | –
18 | COc1ccc(Nc2ncc(-c3ccccc3)o2)cc1OC | – | 5.8 µM (active)
